Measured values published in PubChem BioAssay.
Activity calls are given as the source filed them.

Experiments:
Albumin (Bos taurus) = Albumin (Bos taurus) (UniProt P02769); experiment: compounds binding labelled BSA control protein – biochemical, small-molecule microarray, Alexa647 label, 635/667 nm fluorescence, artefact control for SMM control protein annotation, profiling panel (AID 1118); conditions: BSA-A647 binding, fluorescence 635 nm, higher = more signal;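 note: score merges 667 nm emission intensity and signal-to-noise per printed compound spot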
Albumin (Bos taurus), sequence (P02769 whole entry, looked up): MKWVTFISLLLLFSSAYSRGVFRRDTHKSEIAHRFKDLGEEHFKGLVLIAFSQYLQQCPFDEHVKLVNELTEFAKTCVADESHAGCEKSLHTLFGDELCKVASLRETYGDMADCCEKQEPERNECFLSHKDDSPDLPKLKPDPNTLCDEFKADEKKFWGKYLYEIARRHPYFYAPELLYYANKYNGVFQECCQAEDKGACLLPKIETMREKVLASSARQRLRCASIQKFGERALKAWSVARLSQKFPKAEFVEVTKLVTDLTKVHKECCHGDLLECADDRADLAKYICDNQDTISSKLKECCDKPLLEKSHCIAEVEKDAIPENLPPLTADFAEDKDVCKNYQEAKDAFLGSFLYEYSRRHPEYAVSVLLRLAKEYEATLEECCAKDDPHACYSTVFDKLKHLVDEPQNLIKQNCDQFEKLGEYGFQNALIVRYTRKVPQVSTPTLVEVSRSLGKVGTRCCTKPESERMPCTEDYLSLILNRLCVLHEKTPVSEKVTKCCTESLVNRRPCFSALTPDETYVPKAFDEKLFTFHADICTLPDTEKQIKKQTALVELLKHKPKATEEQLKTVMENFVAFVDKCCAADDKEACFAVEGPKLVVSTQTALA

[1] = probe aXIP binding to arrayed compounds – biochemical, NeuroSMM set, 635/667 nm fluorescence, primary screen (AID 1119); conditions: small-molecule microarray, higher = more signal, called active from +8 up or from −8 down;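 note: probe is the protein aXip251-270 applied at 1 µg/mL to compound-printed slides; binding of probe to printed compounds measured as 667 nm fluorescence plus signal to noise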
[2] = probe aNOTCH3 binding on compound microarray – biochemical, small-molecule microarray, 635/667 nm fluorescence, primary screen (AID 1120); conditions: higher = more signal;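 note: probe is a biotin-tagged antibody raised against NOTCH3 rather than NOTCH3 protein; score merges spot fluorescence near 667 nm with spot signal to noise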
[3] = probe aNOTCH2 binding on compound microarray – biochemical, small-molecule microarray, 635/667 nm fluorescence, primary screen (AID 1121); conditions: higher = more signal;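 note: score merges feature fluorescence read at 667 nm with its signal to noise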
[4] = target: Carbonic anhydrase 2 (Homo sapiens) (UniProt P00918); experiment: compounds binding carbonic anhydrase 2 – biochemical, small-molecule microarray, Alexa647-labelled CAII, profiling panel (AID 1122); conditions: CAII-A647 binding fluorescence, higher = more signal
[5] = COS7 lysate on small-molecule microarray, probe aHis, 635 nm (AID 1123); conditions: COS7 cell lysate, fluorescence, higher = more signal;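 note: z-score combines 667nm fluorescence intensity with signal-to-noise per printed compound spot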
[6] = probe aLAP1 signal on lysate-treated microarray – cell lysate, small-molecule microarray, COS7 lysate, primary screen (AID 1124); conditions: probe aLAP1, fluorescence, higher = more signal;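 note: lysate comes from COS7 cells expressing LAP1 and is applied at 0.3 µg/mL; score merges spot fluorescence near 667 nm with signal-to-noise over triplicate slides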
Sam68 (KHDRBS1) = experiment: compounds binding KHDRBS1 protein – biochemical, small-molecule microarray, 635 nm fluorescence, primary screen (AID 1125); conditions: higher = more signal;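 note: score merges 667 nm channel intensity with signal to noise over triplicate slides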
[7] = tested on: Chordin-like protein 2 (CHRDL2); experiment: compounds binding chordin-like 2 – biochemical, small-molecule microarray, 635 nm fluorescence, primary screen (AID 1126); conditions: fluorescence 635 nm, higher = more signal;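 note: printed compound slides probed with Chrdl2 protein at 4 µg/mL for 1 h at 4 C; score merges 667 nm emission intensity with signal to noise over three replicate slides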
[8] = target: Concanavalin-A (Canavalia ensiformis) (UniProt P02866); experiment: compounds binding concanavalin A lectin – biochemical, small-molecule microarray, Alexa647 label, 635 nm, artefact control for SMM control protein annotation, primary screen (AID 1127); conditions: ConA-A647 binding fluorescence, higher = more signal;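 note: z combines 667 nm emission intensity with signal-to-noise across three replicate slides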
Concanavalin-A (Canavalia ensiformis), sequence (P02866 whole entry, looked up): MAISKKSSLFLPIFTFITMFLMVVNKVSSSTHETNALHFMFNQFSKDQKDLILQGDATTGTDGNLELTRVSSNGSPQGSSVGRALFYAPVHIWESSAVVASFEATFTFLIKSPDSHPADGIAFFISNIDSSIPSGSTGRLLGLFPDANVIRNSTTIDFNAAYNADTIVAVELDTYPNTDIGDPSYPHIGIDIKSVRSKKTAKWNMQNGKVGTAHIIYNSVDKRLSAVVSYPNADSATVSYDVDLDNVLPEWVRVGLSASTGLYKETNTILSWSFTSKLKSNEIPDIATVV

SMILES	composite z-score (Albumin (Bos taurus))	composite Z-score [1]	composite z-score [2]	composite z-score [3]	composite z-score [4]	composite z-score [5]	composite z-score [6]	composite z-score (Sam68 (KHDRBS1))	composite z-score [7]	composite z-score [8]
C=CCOC(=O)[C@H]1[C@@H]2C(=O)O[C@@H](c3ccccc3)[C@@H](c3ccccc3)N2[C@@H](c2ccc(OCCOC(=O)[C@H]3C[C@H]4C(=O)N[C@@H](CCCC[N+](C)(C)C)C(=O)N4[C@H]3c3ccc(O)cc3)cc2)[C@]12C(=O)Nc1ccccc12	-0.317	0.0338 (inactive)	0.0306	-0.14	0.456	0.776	0.411	0.028	0.518	0.843
CN(C)CCCCCCNC(=O)[C@@H]1C[C@@H]2C(=O)N[C@@H](Cc3ccccc3)C(=O)N2[C@@H]1c1cccc(OCCO)c1	-0.0152	0.816 (inactive)	0.0715	-0.0793	0.784	2.51	0.142	1.31	0.711	1.11
COCCOC(=O)N1C(=O)[C@@]2(c3cc(C#CCCO)ccc31)[C@H](c1ccc(O)cc1)N1[C@H](c3ccccc3)[C@H](c3ccccc3)OC(=O)[C@H]1[C@@H]2C(=O)N1CCCCCCC1	0.0837	1.11 (inactive)	0.489	0.0931	0.431	0.666	0.642	1.3	0.755	1.1
O=C1C2C=CC(C(O)c3ccccn3)N(Nc3ccccc3F)C2C(=O)N1c1ccccc1 (stereo not given)	0.127	-0.21 (inactive)	-0.0918	-0.111	0.766	0.596	0.753	0.0702	0.194	0.634
[N-]=[N+]=NCc1ccccc1[C@H]1OC(c2ccc(OCCCO)cc2)=N[C@@]1(Cc1ccccc1)C(=O)O	0.179	-0.365 (inactive)	0.102	-0.106	0.63	1.05	-0.289	1.13	-0.469	1.11
C=C(CCCC)C(=O)CC[C@H](OC(C)=O)c1ccc(CO)o1	-0.471	0.304 (inactive)	0.0701	-0.117	0.637	0.136	0.164	0.865	-0.149	-0.0156
Cc1ccc(C(C)CC(O)C2C=CC3C(=O)NC(=O)C3N2Nc2ccccn2)o1 (stereo not given)	-0.5	0.598 (inactive)	0.237	-0.106	0.887	0.305	0.149	0.259	0.676	-0.336
COC(=O)C(CC#Cc1ccc2c(c1)[C@]1(C(=O)N2)[C@H](C(=O)N2CCCCCCC2)[C@H]2C(=O)O[C@H](c3ccccc3)[C@H](c3ccccc3)N2[C@@H]1c1ccccc1OCCO)C(=O)OC	0.678	10.6 (active)	2.26	1.16	1.08	5.41	1.58	1.32	1.68	0.916
C=CC[C@@]1(C(=O)NCCN2CCOCC2)N=C(c2ccc(OCCCO)cc2)O[C@@H]1c1ccccc1CN=[N+]=[N-]	0.831	-0.0095 (inactive)	-0.434	-0.397	0.556	2.9	0.895	1.2	0.055	0.85
[N-]=[N+]=NCc1ccccc1C[C@]1(C(N)=O)N=C(c2ccc(OCCCO)cc2)O[C@H]1c1ccccc1N=[N+]=[N-]	0.421	-0.338 (inactive)	0.327	0.0185	0.513	1.46	0.312	1.23	-0.652	1.09
COC(=O)c1nc2oc1CC[C@@H](CO)NC(=O)N(C)Cc1cn(nn1)C[C@H](Cc1ccccc1)NC2=O	0.775	-0.275 (inactive)	-0.256	-0.152	0.942	1.02	0.483	0.178	0.376	0.667
NC(=O)[C@]1(Cc2ccccc2)N=C(c2ccc(OCCCO)cc2)O[C@@H]1c1ccccc1	0.532	0.702 (inactive)	0.106	0.0959	0.865	2.53	0.583	0.827	-0.0464	0.587
O=C1OCC=C[C@H]2OC34C=CCN(c5ccc(Cl)cc5)C(=O)[C@H]3N(CCCO)C(=O)[C@@H]4[C@@H]12 (stereo not given in full)	-1.3	-0.265 (inactive)	-0.254	-0.164	0.96	0.446	-0.0727	-0.819	-1.6	-0.927
CCCCCCCCCCC(O)C1C=CC2C(=O)N(c3ccccc3)C(=O)C2N1Nc1ccc([N+](=O)[O-])cc1 (stereo not given)	0.804	0.568 (inactive)	0.216	-0.0984	0.594	1.63	0.109	1.31	-0.301	1.05
C[N+](C)(C)CCCCNC(=O)[C@H]1C[C@H]2C(=O)N3CCC[C@H]3C(=O)N2[C@H]1c1ccc(O)cc1	-0.926	-0.388 (inactive)	0.0793	-0.0449	0.627	2.08	0.625	0.895	1.21	1.09
[N-]=[N+]=Nc1ccccc1[C@H]1OC(c2ccc(OCCCO)cc2)=N[C@@]1(CCS(=O)(=O)c1ccccc1)C(=O)N1CCOCC1	1.08	1.23 (inactive)	0.586	0.358	0.522	2.65	0.603	1.3	-0.409	1.22
COC(=O)[C@@]1(Cc2ccccc2)[C@H]2c3cc(C(=O)N(C)C)n(Cc4ccccc4)c3C[C@H]2CN1C(=O)c1ccccc1	0.75	0.047 (inactive)	0.184	-0.0895	0.749	1.41	-0.469	-0.0506	-0.539	0.919
COC(=O)[C@@]1(Cc2ccc(F)cc2)[C@H]2c3cc(C(=O)N(C)C)n(Cc4ccccn4)c3C[C@H]2CN1C(=O)c1ccccc1	0.979	-0.91 (inactive)	1.15	-0.168	0.908	2.46	1.08	1.19	-0.552	0.481
CC(C)NC(=O)[C@@H]1c2ccccc2C(=O)N(C2CCCCC2)[C@H]1c1ccc(CO)cc1	-0.338	-0.101 (inactive)	-0.0731	-0.0326	0.336	1.47	-0.0044	0.77	-0.329	0.661
[N-]=[N+]=NCc1ccccc1[C@@H]1OC(c2ccc(OCCCO)cc2)=N[C@]1(Cc1ccccc1)C(=O)O	0.188	1.38 (inactive)	-0.0362	-0.0836	0.607	2.25	-0.324	1.13	-0.817	0.802
CC(=O)NCCCC[C@@H]1NC(=O)[C@@H]2C[C@H](C(=O)NCc3ccc(F)cc3)[C@H](c3ccc(O)cc3)N2C1=O	-1.25	0.15 (inactive)	-0.0391	-0.153	0.715	1.79	0.453	1.02	0.526	1.15
C=CCN1C(=O)[C@@]2(O[C@@H](CCO)[C@H]([Si](C)(C)c3ccc(OC)cc3)[C@H]2C)c2cc(N3C(=O)COc4ccccc43)ccc21	0.277	0.69 (inactive)	-0.141	-0.14	0.277	1.4	0.0661	1.29	-0.317	0.973
C=C(CCCC)C(=O)CC[C@H](OC(=O)c1ccccc1-c1ccccc1C(=O)O)c1ccc(CO)o1	0.734	0.0663 (inactive)	-0.0014	-0.14	0.15	0.455	0.645	1.29	0.82	0.933
C=C(/C(=C/C[C@@H](OC(=O)c1ccncc1)c1ccc(CO)o1)c1cc(C(=O)OC)ccc1OC)C(C)C	0.83	0.459 (inactive)	0.0311	-0.109	0.588	1.13	0.812	1.3	0.737	1.08
O=C(NCC(O)CO)[C@@]1(Cc2ccccc2)COC(c2ccc(OCCCO)cc2)=N1 (stereo not given in full)	0.536	-0.936 (inactive)	-0.0984	-0.189	0.738	0.737	-0.192	-0.274	-0.445	-1.4
COCCOC(=O)N1C(=O)[C@@]2(c3cc(C#CC4=CCCCC4)ccc31)[C@H](c1ccc(OCCO)cc1)N1[C@H](c3ccccc3)[C@H](c3ccccc3)OC(=O)[C@H]1[C@@H]2C(=O)Nc1nc2ccccc2s1	0.539	0.657 (inactive)	0.151	-0.0483	0.154	0.999	0.664	1.31	1.29	1.09
COc1cc(CO)cc(I)c1O[C@H]1C=C(C(=O)NCCO)C[C@@H](N(CCc2cccc(F)c2)C(=O)CCC2CCCC2)[C@@H]1O	-0.526	0.687 (inactive)	0.13	-0.0596	0.117	1.29	1.88	1.3	1.32	0.444
